Laboratory results as given in PubChem BioAssay (Tox21).
Records with an inconclusive call do not appear. Unmarked numbers belong to inactive results. Unless noted, calls come from the whole dose curve.

System: not listed separately
Experiment: cAMP Responsive Elements (CRE) small molecule antagonists, cell-based qHTS assay (AID 1963591; active = well fitted inhibition curve with a large enough effect in the signal ratio in the repeat runs, not every such curve was filed as active; the % refers to the signal ratio)
Conditions: CRE-bla HEK293T, beta-lactamase FRET ratio; series mostly up to 92.4 µM; activity change, negative = inhibition: at the top concentration
Method in brief: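 Stimulation used NKH477 at a final 0.25 uM for 3 h in compound-treated CRE-bla HEK293T cells, seeded 18 h beforehand. Reporter activity was measured with LiveBLAzer B/G FRET substrate after 2 h at room temperature.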
% is set by controls: 0 for no effect and ±100 for the full control effect.

Row | SMILES | activity change, negative = inhibition
1 | CC[N+](C)(CC)CCOC(=O)C1c2ccccc2Oc2ccccc21 | 0.402% [at 42.4 µM]
2 | O=C(NN1CCCC1)NS(=O)(=O)c1ccc(Cl)cc1 | -13.3% [at 42.4 µM]
3 | CCCNCCC | 3.05%
4 | O=C1CC[C@@H](C(=O)O)N1 | 2.8% [at 42.4 µM]
5 | C1C2OC2C2C1C1CC2C2OC12 (configuration not stated) | 0.339%
6 | Cc1ccc(C#N)cc1 | -0.766%
7 | O=CNc1ccccc1 | -0.984%
8 | FC(F)(Cl)C(F)(Cl)Cl | -4.4%
9 | CCCCCCCCCCO[C@@H]1O[C@H](CO)[C@@H](O)[C@H](O)[C@H]1O | -9.72%
10 | CC(C)COC(=O)CCCCC(=O)OCC(C)C | 0.889%
11 | NCCCC(N)(C(=O)O)C(F)F (configuration not stated) | -8.49% [at 42.4 µM]
12 | Cc1ccccc1Br | -0.0458%
13 | CCCCCCCCS(=O)(=O)O | 3.18%
14 | CCOC(=O)[C@@](C)(N)Cc1ccc(O)c(O)c1 | 10.2% [at 42.4 µM]
15 | CC1(C)SC(C)(C)SC(C)(C)S1 | -4.52%
16 | NCCCCCCNCCCCCCN | 0.114%
17 | CCN(CC)CCNC(C(=O)OCCC(C)C)c1ccccc1 (configuration not stated) | 10.5% [at 42.4 µM]
18 | CCCCCCCCCCCCCOC(=O)CCSCCC(=O)OCCCCCCCCCCCCC | -14% [at 18.9 µM]
19 | CC(C)(C)C(=O)CCc1ccc(Cl)cc1 | -11.5%
20 | CC(C)(C)C1CCCCC1=O (configuration not stated) | -0.122%
21 | COC(=O)CC(=O)C(C)(C)C | 10.5%
22 | O=C=NCC1CCCC(CN=C=O)C1 (configuration not stated) | 3.13%
23 | O=Cc1cc(O)ccc1Br | 3.63%
24 | Cc1ccc(C)c([N+](=O)[O-])c1 | -0.748%
25 | CCN(CC)C(=O)c1ccc(O)c(OC)c1 | 14.1% [at 42.4 µM]
26 | Cc1cccc(NC(=S)N(C)C)c1 | 8.31%
27 | COc1ccc(OC)c(Cl)c1 | -14.7%

Molecular target: Beta-2 adrenergic receptor (Homo sapiens) (UniProt P07550)
Experiment: Adrenergic beta2 receptor (ADRB2) small molecule antagonists, cell-based qHTS assay (AID 1963592); note: nearly all actives have a fitted effect of over 50% in size
Conditions: CHO-ADRB2 cells, isoproterenol-stimulated cAMP HTRF ratio, 0.5 h; series mostly up to 92.4 µM; activity change, negative = inhibition: at the top concentration
Method in brief: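 Assay format: CHO-ADRB2 cells, 18-20hr seeding at 37C/5% CO2, then compound plus 1nM isoproterenol agonist mix for 0.5hr RT. Homogeneous time-resolved fluorescence cAMP detection after 1hr, expressed as 665/615 nm ratio.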

Sequence of Beta-2 adrenergic receptor (Homo sapiens) (P07550 whole entry, looked up): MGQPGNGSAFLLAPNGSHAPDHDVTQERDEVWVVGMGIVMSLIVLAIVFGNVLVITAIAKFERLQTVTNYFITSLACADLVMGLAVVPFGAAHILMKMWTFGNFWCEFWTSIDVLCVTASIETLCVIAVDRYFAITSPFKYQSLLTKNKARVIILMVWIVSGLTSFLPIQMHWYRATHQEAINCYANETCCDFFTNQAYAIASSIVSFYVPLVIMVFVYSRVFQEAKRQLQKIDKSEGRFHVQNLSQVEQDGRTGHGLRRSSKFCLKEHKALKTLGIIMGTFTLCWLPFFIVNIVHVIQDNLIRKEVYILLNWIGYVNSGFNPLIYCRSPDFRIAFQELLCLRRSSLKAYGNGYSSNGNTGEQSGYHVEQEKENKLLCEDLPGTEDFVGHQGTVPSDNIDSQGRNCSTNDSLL

Row | SMILES | activity change, negative = inhibition
28 | CC[N+](C)(CC)CCOC(=O)C1c2ccccc2Oc2ccccc21 | 0.984% [at 42.5 µM]
29 | C/C=C1/C(=O)C[C@H]2[C@@H]3CCC4=CC(=O)CC[C@]4(C)[C@H]3CC[C@]12C | 0.468%
30 | O=C(NN1CCCC1)NS(=O)(=O)c1ccc(Cl)cc1 | 9.35% [at 42.5 µM]
31 | CCCNCCC | 0.954%
32 | O=C1CC[C@@H](C(=O)O)N1 | 10.4% [at 42.5 µM]
33 | C1C2OC2C2C1C1CC2C2OC12 (configuration not stated) | 3.77%
34 | Cc1ccc(C#N)cc1 | -8.72%
35 | CC[C@@]1(c2ccccc2)NC(=O)N(C)C1=O | -5.21% [at 42.5 µM]
36 | CC[C@H]1O[C@]2(CC[C@@H]1C)C[C@@H]1C[C@@H](C/C=C(\C)C[C@@H](C)/C=C/C=C3\CO[C@@H]4[C@H](O)C(C)=C[C@@H](C(=O)O1)[C@]34O)O2 | 7.77%
37 | O=CNc1ccccc1 | 2.32%
38 | FC(F)(Cl)C(F)(Cl)Cl | -0.786%
39 | CCN(C(=O)N(CC)c1ccccc1)c1ccccc1 | 3.52%
40 | CCCCCC/C=C/C=O | -4.99%
41 | CCCCCCCCCCO[C@@H]1O[C@H](CO)[C@@H](O)[C@H](O)[C@H]1O | 0.172%
42 | CC(C)COC(=O)CCCCC(=O)OCC(C)C | 0.377%
43 | CCOc1ccc(NC(=O)CC(C)=O)cc1 | -7.11%
44 | CCOC(=O)CC(=O)c1ccccc1 | 1.79%
45 | NCCCC(N)(C(=O)O)C(F)F (configuration not stated) | -6.98% [at 42.5 µM]
46 | Cc1ccccc1Br | 9.09%
47 | CCCCCCCCS(=O)(=O)O | 2.79%

Row | SMILES | activity change, negative = inhibition
48 | CCOC(=O)[C@@](C)(N)Cc1ccc(O)c(O)c1 | 18% [at 42.5 µM]
49 | CC1(C)SC(C)(C)SC(C)(C)S1 | -3.13%
50 | NCCCCCCNCCCCCCN | 0.623%
51 | CCN(CC)CCNC(C(=O)OCCC(C)C)c1ccccc1 (configuration not stated) | 2.7% [at 42.5 µM]
52 | Oc1cc2ccccc2c2ccccc12 | -24.7%
53 | CCCCCCC(C)Nc1ccc(Nc2ccccc2)cc1 (configuration not stated) | 10.1%
54 | CCCCCCCCCCCCCOC(=O)CCSCCC(=O)OCCCCCCCCCCCCC | -0.103% [at 19 µM]
55 | CC(C)(C)C(=O)CCc1ccc(Cl)cc1 | 5.21%
56 | CC(C)COC(=O)COc1ccc(Cl)cc1Cl | 4.97%
57 | C=C(C)c1cccc(C(=C)C)c1 | -14.2%
58 | CC(C)(C)C1CCCCC1=O (configuration not stated) | 1.26%
59 | COC(=O)CC(=O)C(C)(C)C | 1.91%
60 | CC(C)NCC(O)c1cc(O)cc(O)c1 (configuration not stated) | 0.159% [at 42.5 µM]
61 | O=C=NCC1CCCC(CN=C=O)C1 (configuration not stated) | 2.08%
62 | NNc1nc(-c2ccccc2)cs1 | -13.1%
63 | O=Cc1cc(O)ccc1Br | -15.4%
64 | Cc1ccc(C)c([N+](=O)[O-])c1 | 1.54%
65 | CCN(CC)C(=O)c1ccc(O)c(OC)c1 | 5.54% [at 42.5 µM]
66 | Cc1cccc(NC(=S)N(C)C)c1 | -2.03%
67 | COc1ccc(OC)c(Cl)c1 | 0.599%

Molecular target: Beta-2 adrenergic receptor (Homo sapiens) (UniProt P07550)
Experiment: Adrenergic beta2 receptor (ADRB2) small molecule agonists, cell-based qHTS assay (AID 1963593);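 note: CHO cells stably overexpressing human ADRB2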
Conditions: CHO-ADRB2 cells, cAMP HTRF, 30 min; series mostly up to 92.4 µM; activation: at the top concentration
Method in brief: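 CHO cells stably over-expressing ADRB2 were plated overnight at 37C, then dosed with compounds plus a stimulation mix containing 100uM IBMX and 25uM Ro-20-1724 for 0.5hr at room temperature. cAMP was measured by HTRF competition, 1hr.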

Row | SMILES | activation
68 | O=C(NN1CCCC1)NS(=O)(=O)c1ccc(Cl)cc1 | -2.39% [at 42.5 µM]
69 | CC[C@@]1(c2ccccc2)NC(=O)N(C)C1=O | 19.4% [at 42.5 µM]
70 | CCCCCC/C=C/C=O | -17.7%
71 | CCOC(=O)CC(=O)c1ccccc1 | 3.06%
72 | NCCCC(N)(C(=O)O)C(F)F (configuration not stated) | 7.64% [at 42.5 µM]
73 | Cc1ccccc1Br | 0.0014%
74 | CC1(C)SC(C)(C)SC(C)(C)S1 | 1.41%
75 | COC(=O)CC(=O)C(C)(C)C | 5.53%
76 | O=Cc1cc(O)ccc1Br | -3.06%
77 | Cc1cccc(NC(=S)N(C)C)c1 | -7.21%
78 | COc1ccc(OC)c(Cl)c1 | 9.67%

Molecular target: D(2) dopamine receptor (Homo sapiens) (UniProt P14416)
Experiment: Dopamine D2 receptor (DRD2) small molecule agonists, cell-based qHTS assay (AID 1963594); note: nearly all actives have a fitted effect of over 35% in size
Conditions: HEK293-DRD2 cAMP HTRF, agonist mode, 30 min; series mostly up to 92.4 µM; activation: at the top concentration
Method in brief: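 cAMP accumulation in DRD2-HEK293 cells measured by HTRF after 1 h detection; compounds added 10 min before NKH477 (200nM […]) forskolin-analogue stimulation, 30 min at room temperature, with Ro20-1724 present at 0.1 mM final.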

Sequence of D(2) dopamine receptor (Homo sapiens) (P14416 whole entry, looked up): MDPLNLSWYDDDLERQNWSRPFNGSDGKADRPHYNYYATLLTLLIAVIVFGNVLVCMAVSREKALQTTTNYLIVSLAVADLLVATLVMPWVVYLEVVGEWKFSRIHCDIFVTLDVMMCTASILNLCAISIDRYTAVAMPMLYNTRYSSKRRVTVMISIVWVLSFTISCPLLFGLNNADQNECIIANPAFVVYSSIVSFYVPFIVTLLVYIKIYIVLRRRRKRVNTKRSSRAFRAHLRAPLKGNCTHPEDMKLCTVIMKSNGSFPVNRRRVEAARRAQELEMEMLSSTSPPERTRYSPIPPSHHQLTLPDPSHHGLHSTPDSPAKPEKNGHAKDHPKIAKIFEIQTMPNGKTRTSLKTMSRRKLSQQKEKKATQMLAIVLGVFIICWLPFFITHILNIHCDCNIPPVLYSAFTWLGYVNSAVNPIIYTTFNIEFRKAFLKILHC

Row | SMILES | activation
79 | CC[N+](C)(CC)CCOC(=O)C1c2ccccc2Oc2ccccc21 | -26% [at 42.5 µM]
80 | C/C=C1/C(=O)C[C@H]2[C@@H]3CCC4=CC(=O)CC[C@]4(C)[C@H]3CC[C@]12C | -1.72%
81 | O=C(NN1CCCC1)NS(=O)(=O)c1ccc(Cl)cc1 | -7.33% [at 42.5 µM]
82 | CCCNCCC | -0.261%
83 | O=C1CC[C@@H](C(=O)O)N1 | -0.116% [at 42.5 µM]
84 | C1C2OC2C2C1C1CC2C2OC12 (configuration not stated) | 2.56%
85 | CC[C@@]1(c2ccccc2)NC(=O)N(C)C1=O | 1.64% [at 42.5 µM]
86 | CC[C@H]1O[C@]2(CC[C@@H]1C)C[C@@H]1C[C@@H](C/C=C(\C)C[C@@H](C)/C=C/C=C3\CO[C@@H]4[C@H](O)C(C)=C[C@@H](C(=O)O1)[C@]34O)O2 | -14.9%
87 | O=CNc1ccccc1 | -0.421%
88 | FC(F)(Cl)C(F)(Cl)Cl | -1.33%
89 | CCN(C(=O)N(CC)c1ccccc1)c1ccccc1 | 4.7%
90 | CCCCCC/C=C/C=O | -16.5%
91 | CCCCCCCCCCO[C@@H]1O[C@H](CO)[C@@H](O)[C@H](O)[C@H]1O | -4.9%
92 | CC(C)COC(=O)CCCCC(=O)OCC(C)C | -12.5%
93 | CCOC(=O)CC(=O)c1ccccc1 | -0.37%
94 | NCCCC(N)(C(=O)O)C(F)F (configuration not stated) | -13.1% [at 42.5 µM]
95 | Cc1ccccc1Br | -1.27%

Row | SMILES | activation
96 | CCCCCCCCS(=O)(=O)O | 0.0868%
97 | CCOC(=O)[C@@](C)(N)Cc1ccc(O)c(O)c1 | 1.48% [at 42.5 µM]
98 | CC1(C)SC(C)(C)SC(C)(C)S1 | 2.03%
99 | NCCCCCCNCCCCCCN | 2.09%
100 | CCN(CC)CCNC(C(=O)OCCC(C)C)c1ccccc1 (configuration not stated) | -12.5% [at 42.5 µM]
101 | CCCCCCC(C)Nc1ccc(Nc2ccccc2)cc1 (configuration not stated) | -4.26%
102 | CC(C)(C)C(=O)CCc1ccc(Cl)cc1 | 2.97%
103 | CC(C)COC(=O)COc1ccc(Cl)cc1Cl | 0.677%
104 | COC(=O)CC(=O)C(C)(C)C | 2.43%
105 | CC(C)NCC(O)c1cc(O)cc(O)c1 (configuration not stated) | -14.6% [at 42.5 µM]
106 | O=C=NCC1CCCC(CN=C=O)C1 (configuration not stated) | -3.99%
107 | NNc1nc(-c2ccccc2)cs1 | 0.106%
108 | O=Cc1cc(O)ccc1Br | -4.21%
109 | Cc1ccc(C)c([N+](=O)[O-])c1 | 0.794%
110 | CCN(CC)C(=O)c1ccc(O)c(OC)c1 | -5.45% [at 42.5 µM]
111 | Cc1cccc(NC(=S)N(C)C)c1 | -10.8%
112 | COc1ccc(OC)c(Cl)c1 | 8.48%
